Most compounds without a hit are left out; they make up all but 12% or so of the library.
Sfp inh = Sfp phosphopantetheinyl transferase inhibition | Q9F4F7 | Biochemical Sfp PPTase activity, qHTS | Potency, µM, most hits filed as inhibitors | hit rate 3.5% among 310,000;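 further: the enzyme is Sfp with the accession as filed and its product quenches rhodamine fluorescence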
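Reaction rates are the 30-min fluorescence difference (ex 525, em 598 nm) in wells containing 15 nM Sfp, 5 uM rhodamine-CoA and 12.5 uM BHQ-2-YbbR at pH 7.6 with 10 mM MgCl2.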
HP1b binding inh = HP1-beta chromodomain-methylated histone interaction inhibition. P83916. AlphaScreen HP1-beta / biotin-H3K9me3 peptide binding. Potency, µM (titrated, usually from 114 µM), actives largely listed as inhibitors. hit rate 0.56% among 390,000. AID 540317; further: nearly all actives have a fitted effect of over 70% in size
Target sequence (P83916 whole entry, looked up): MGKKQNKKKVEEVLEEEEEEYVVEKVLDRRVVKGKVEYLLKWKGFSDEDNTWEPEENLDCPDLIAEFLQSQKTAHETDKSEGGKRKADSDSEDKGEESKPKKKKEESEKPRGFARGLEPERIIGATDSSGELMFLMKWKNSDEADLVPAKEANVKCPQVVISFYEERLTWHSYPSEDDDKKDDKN
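HP1-beta protein (50 nM final) preincubated 30 min at room temperature with biotinylated H3(1-18)K9me3 peptide (50 nM) in PBS pH 7.4, 0.01% Tween-20, then compound added for 30 min. AlphaScreen streptavidin donor/nickel chelate acceptor beads (10 ug/mL final), 30 min dark, luminescence read.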
JMJD2A Tudor = blocks the human JMJD2A Tudor domain; O75164; AlphaScreen JMJD2A-Tudor / H3K4me3 peptide binding; Potency, µM (highest dose often 114 µM), most hits filed as inhibitors; hit rate 4.4% among 390,000; further: nearly all actives have a fitted effect of over 50% in size
G9a block = G9a (human) methyltransferase inhibition | Q96KQ7 | G9a H3K9 monomethylation, AlphaScreen, 2 h | Potency, µM (top dose mostly 102 µM), most hits filed as inhibitors | hit rate 8.8% among 350,000 | AID 504332; further: nearly all actives have a fitted effect of over 75% in size
Target sequence (Q96KQ7 913-1193 limits assumed): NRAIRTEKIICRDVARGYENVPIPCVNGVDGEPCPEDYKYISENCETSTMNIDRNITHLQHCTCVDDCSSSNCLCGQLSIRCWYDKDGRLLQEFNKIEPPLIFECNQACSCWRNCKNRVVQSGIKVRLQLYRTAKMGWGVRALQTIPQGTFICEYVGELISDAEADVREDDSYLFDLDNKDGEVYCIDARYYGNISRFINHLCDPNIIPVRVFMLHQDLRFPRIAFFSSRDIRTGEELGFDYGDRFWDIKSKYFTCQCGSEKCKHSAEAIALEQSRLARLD
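AlphaScreen detection with an anti-monomethyl H3K9 antibody quantified product after a 2 h room-temperature reaction containing 500 nM biotinylated H3K9 peptide, 20 µM SAM and 20 nM enzyme, which had been preincubated 15 min with compound.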
BAZ2B inh = BAZ2B (human) inhibition; Potency, µM (titrated, usually from 114 µM), hits mostly inhibitors; AlphaScreen BAZ2B-H3K14Ac peptide displacement; hit rate 4.4% among 360,000; AID 504333; Q9UIF8; further: nearly all actives have a fitted effect of over 60% in size
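Complex of BAZ2B and biotin-H3K14Ac (50 nM apiece) forms over 30 min at RT, then faces library compounds up to 110 uM for another 30 min; AlphaScreen beads added, 20 min dark incubation, luminescence read.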
PLK1 PBD inh = inhibitors of human PLK1 polo-box domain binding; P53350; Plk1 PBD binding of FITC phosphopeptide, fluorescence polarization; Potency, µM, usual class: inhibitors; hit rate 2.8% among 360,000; AID 720504; further: series mostly up to about 57 µM; nearly all actives have a fitted effect of over 65% in size
Numbers stand for hits; n = inactive; u = inconclusive; x = no result given; ! = not active in a repeat; [ ] = remark or other dose. The call rests on the fitted dose curve; in most records, active means well fitted curve in the direction sought with a large enough effect; inconclusive means small, poorly fitted or top-dose-only effect, or another doubt; inactive means no such curve, though single readings can be large; an effect the other way counts as inactive or inconclusive.

SMILES | Sfp inh | HP1b binding inh | JMJD2A Tudor | G9a block | BAZ2B inh | PLK1 PBD inh
COc1ccc(NC(=O)Nc2cc(C)cc(C)c2)cn1 | n | n | n | n | n | n
CCn1cnc2c(=O)oc3ccc(S(=O)(=O)N4CCN(c5cc(C)ccc5C)CC4)cc3c21 | x | n | n | n | n | x
CCOC(=O)c1c2c([nH]c(=S)c1C#N)CCCC2 | 39.8µM | n | 8.91µM | x | u | u
O=C(COC(=O)c1cccc(F)c1)Nc1ccc(Cl)cn1 | x | n | n | x | x | n
CCCOc1ccc(C(=O)NC(=S)NCc2cccnc2)cc1 | n | n | n | 44.7µM | u | n
CC(NCCc1ccc(S(N)(=O)=O)cc1)C(=O)NCCc1ccc(F)cc1 (stereo not given) | n | u | 25.1µM | n | 50.1µM | n
CCc1cccc(C)c1NC(=S)NCC1CCN(c2ccc(OC)cc2)C1 (stereo not given) | n | 22µM | 45µM | 10µM | 28µM | u
CC(C)C12CN3CC(C(C)C)(CN(C1)C3c1ccc([N+](=O)[O-])o1)C2=O (stereo not given) | n | n | n | n | n | n
CN(C/C=C/c1ccccc1[N+](=O)[O-])Cc1ccccc1 | n | u | 28.2µM | n[0.501 µM] | 56.2µM | n
N[C@@H](CCCP(=O)(O)O)C(=O)O | n | x | x | x | x | x
CC[C@H](C)[C@H](NC(=O)CNC(=O)[C@H](CCCNC(=N)N)NC(=O)CNC(=O)[C@@H](NC(=O)[C@H](Cc1ccc(O)cc1)NC(=O)[C@H](Cc1c[nH]c2ccccc12)NC(=O)[C@H](C)NC(=O)[C@@H]1CCCN1C(=O)[C@H](CC(N)=O)NC(=O)[C@@H](NC(=O)[C@H](CC(=O)O)NC(=O)[C@@H]1CCCN1C(=O)[C@@H](N)[C@@H](C)O)[C@@H](C)CC)[C@@H](C)O)C(=O)N[C@@H](CCCNC(=N)N)C(=O)N1CCC[C@H]1C(=O)N[C@H](C(=O)NCC(=O)N[C@@H](CCCNC(=N)N)C(=O)N[C@@H](Cc1ccccc1)C(N)=O)C(C)C | n | x | x | x | x | x
C=CCc1cccc(/C=N/c2ncn[nH]2)c1O | n | n | n | n[12.7 µM] | n | n
O=CNC1CCCc2c1[nH]c1ccc(Cl)cc21 (stereo not given) | n | n | 56µM | 7.9µM | u | n
COc1ccc(/C=C\c2cc(OC)c(OC)cc2CC[N+](C)(C)C)cc1OC | n | n | n | 13µM | n | n
CN(C)c1ccc(C(=O)c2ccc(N(C)C)c(N)c2)cc1N | n | u | 56µM | 79µM | 50µM | n
CC(C)Oc1ccc(CNCC2(O)CCOC(C)(C)C2)cc1 (stereo not given) | n | u | 2.2µM | 8.9µM | u | 30µM
CCOC(=O)c1[nH]cnc1C(=O)Nc1ccccc1OC | n | n | u | u | 89.1µM | n
CNS(=O)(=O)c1cc(-c2nn3c(C)nnc3c3ccccc23)ccc1C | x | n | n | n | n | x
CCOC(=O)c1cc(-c2ccc(C)cc2)n(CCC(=O)NCCN(C)C)c1C | n | n | u | u | 50µM | n
O=C(O)CC(C(=O)O)n1nc(-c2ccccc2)cc1-c1ccccc1 (stereo not given) | n | n | u | n | x | n
CCOc1ccc(N=C/C=C/c2ccccc2)c(O)c1 | 50.1µM | u | 56.2µM | 50.1µM | 35.5µM | u
O=C(Nc1ccccc1)N1CC2(CCN(S(=O)(=O)c3ccccc3)CC2)C1 | n | x | x | n[12.7 µM] | x | x
O=C(c1ccccc1)c1ccccc1C(=O)N1CCOCC1 | n | n | n | n | n | n
CCCCCCCC1=CC2=C(Cl)C(=O)C(C)(OC(C)=O)C(=O)C2=CO1 (stereo not given) | n | x | x | x | x | x
CCCCCOC(=O)CSc1ncnc2c1sc1nc(N3CCOCC3)c3c(c12)CCCC3 | x | n | n | n | n | x
SMILES | Sfp inh | HP1b binding inh | JMJD2A Tudor | G9a block | BAZ2B inh | PLK1 PBD inh
CC1C/C(=N\NC(=O)c2ccc([N+](=O)[O-])cc2)CC(C)(C)C1 (stereo not given) | 79µM | n | n | n[12.7 µM] | n | n
O=C(Cn1c(=O)nc(-c2ccccc2)c2cc(Cl)ccc21)NCCCc1ccccc1 | x | n | n | n | n | x
Cc1ccc2c(c1)c(C)cc[n+]2Cc1ccccc1 | n | n | n | 50µM | n | n
CCc1nc2sc(C(C)=O)c(N)c2c2c1CCCC2 | n | n | n | n[12.7 µM] | n | n
CCN(CC)C(=O)[C@H]1CC(CC(=O)NCc2ccc(OC)c(OC)c2)C(=O)N2CCc3c([nH]c4ccc(OC)cc34)[C@]12C (stereo not given in full) | x | n | u | x | x | n
COc1ccccc1NS(=O)(=O)c1cc(NC(=O)c2cc[n+]([O-])cc2)ccc1N1CCCC1 | 11.2µM | u | 63.1µM | u | x | 2.99µM
O=C1C2CC=CCC2C(=O)N1Cc1nnc(-c2ccccc2Br)o1 (stereo not given) | n | n | n | n | n | n
COc1ccc(OCC(=O)OC2CCN(C)CC2)cc1 | n | n | n | u | u | n
O=C(Nc1ccc(-c2nc3ncccc3o2)cc1)c1ccco1 | n | n | 35µM | n[12.7 µM] | n | 11µM
CC(=O)OC1=C(C#N)Cn2ccc3cccc1c32 | n | x | x | 11µM | n | x
CC(C)(C)Cc1nnc(NC(=O)Cc2cccs2)s1 | n | u | n[11.4 µM] | n | n | 19µM
O=C(CSc1nnc(SCc2ccccc2)s1)N/N=C/C=C/c1ccco1 | 35.5µM | 25.1µM | 39.8µM | 12.6µM | 25.1µM | u
CC(=O)Nc1ccc(NC(=O)Cn2c(CC(=O)N3CCCC3)nc3ccccc32)cc1 | n | u | u | n | n | 29.9µM
COc1ccc(C(=O)N2CCC[C@@]3(CCN(c4ccccn4)C3)C2)cc1 | n | x | x | n[12.7 µM] | x | x
CCOC(=O)c1sc2nc(N3CCOCC3)c3c(c2c1N)CCC3 | u | n | n | n | n | n
Cc1ccc(O)c(Cn2nnc3ccccc32)c1 | x | n | n | n[2.33 µM] | n | n
C=C(C)CC1N(c2cccc(OC)c2)C(=O)C2C(C(=O)O)C3C=CC21O3 (stereo not given) | n | n | n | n | n | 27µM
CCN(CC)CCOc1ccc(-c2nc3cc(Cl)ccc3s2)cc1 | n | x | x | n[12.7 µM] | x | x
Cc1cccc(Nc2nnc(SCC(=O)c3ccc(O)cc3O)s2)c1 | n | n | n | 45µM | n | n
Cc1ccccc1/C=N/Nc1nc2ccccc2[nH]1 | u | n | n | n | n | n
Cc1cc(C)n(CC(O)Cn2c3ccccc3c3ccccc32)n1 (stereo not given) | 50µM | n | n | n[12.7 µM] | n | n
CCN(CC)S(=O)(=O)c1ccc(OC)c(NC(=O)c2cc3c(=O)n4ccccc4nc3s2)c1 | n | n | n | 40µM | n | n
CC(C)CC1COC(=O)N1 (stereo not given) | n | n | n | x | n | n
Cc1ccc(NC(=O)N2CCCC2C(=O)Nc2ccc3c(c2)OCCO3)cc1 (stereo not given) | n | n | n | n | n | n
CC(C)(C)c1ccc(C(=O)N2CCN(C(=O)c3ccco3)CC2)cc1 | n | n | n | n | n | n
O=C1CSC2(C(=O)N(Cc3ccccc3)c3ccccc32)N1c1ccc(Cl)cc1 (stereo not given) | x | n | n | n | n | x
CCCCN1C(=O)/C(=C2\SC(N3CCOCC3)=NC2=O)c2ccccc21 | n | n | n | n | n | n
Cc1c(C(=O)OCC2CCCO2)[nH]c2c1C(=O)CC(c1ccc(N(C)C)cc1)C2 (stereo not given) | n | n | 50.1µM | 14.1µM | 44.7µM | n
CCOc1ccc2oc(=O)cc(CN3CCN(Cc4ccc(F)cc4)CC3)c2c1 | x | n | n | n | n | x
